Screens deposited in PubChem by National Center for Advancing Translational Sciences (NCATS).
uPA surface inh – qHTS for Inhibitors of Cell Surface uPA Generation | cell surface uPA generation assay, qHTS | 330,000 compounds, 0.31% hits | Potency, µM (doses to about 38.3 µM), usual class: inhibitors | AID 540303, 2011; active means well fitted inhibition curve with a large enough effect; inconclusive means small, poorly fitted or top-dose-only effect; inactive means no such curve, though single readings can be large or run the other way; tested in mouse RAW 264.7 cells; further: nearly all actives have a fitted effect of over 55% in size
TCR activator – Activators of T cell receptors: qHTS campaign | primary human leukocytes, anti-CD3, IL-2 HTRF, 48 h | Potency, µM (top dose mostly 9.22 µM), actives largely listed as activators | 330,000 tested, under 10 active | AID 504894, 2011
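Activity was scored as IL-2 release from primary human leukocytes given only a TCR signal (a-CD3 beads) plus compound for 48 hr. Detection used a two-antibody HTRF format read at 665nm.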
Sfp inh – qHTS Assay for Inhibitors of Bacillus subtilis Sfp phosphopantetheinyl transferase (PPTase) | 4'-phosphopantetheinyl transferase ffp (Bacillus subtilis), Q9F4F7 | Biochemical Sfp PPTase activity, qHTS | Potency, µM, hits mostly inhibitors | 310,000 compounds, 3.5% hits | AID 1490, 2009;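 further: the enzyme is Sfp with the accession as filed and its product quenches rhodamine fluorescence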
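Fluorescence-quenching assay: 15 nM Sfp-PPTase preincubated 15 min at room temperature with compound, then 5 uM rhodamine-CoA and 12.5 uM BHQ-2-labelled YbbR peptide added. Fluorescence (ex 525/em 598 nm) read at start and after 30 min; difference gives rate.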
ClpP mod – qHTS Assay for Activators of ClpP. purified B. subtilis ClpP, FRET peptide cleavage, 20 min. Potency, µM (series often up to 57.5 µM). 340,000 compounds, 1.9% hits; active means well fitted falling curve with a large enough effect; inconclusive means small, poorly fitted or top-dose-only effect; inactive means no such curve, though single readings can be large or run the other way; further: the source files actives as falling curves though it sought activators and does not explain the sign; nearly all actives have a fitted effect of over 65% in size
Target sequence (P80244 whole entry, looked up): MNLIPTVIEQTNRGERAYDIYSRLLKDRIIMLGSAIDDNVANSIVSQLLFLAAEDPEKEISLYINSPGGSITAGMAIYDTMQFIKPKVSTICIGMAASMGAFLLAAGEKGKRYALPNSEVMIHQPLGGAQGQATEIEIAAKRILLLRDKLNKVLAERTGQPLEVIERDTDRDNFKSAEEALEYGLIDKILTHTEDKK
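ClpP 10 microg/mL final, pH 8 Tris/KCl buffer with BSA, glycerol, Tween-20; compound pinned in; FRET-FV substrate; RT 20 min; Ex320/Em430; ΔFRET vs ADEP 5.8 microM, DMSO, no enzyme.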
Numbers stand for hits; . = inactive; ? = inconclusive; / = not tested or not shown; ! = not active in a repeat. Sampled rows, rich in hits. Any-hit rate of the full collection: about 4.2%. Unless noted, the call rests on the fitted dose curve; in most records, active means well fitted curve in the direction sought with a large enough effect; inconclusive means small, poorly fitted or top-dose-only effect, or another doubt; inactive means no such curve, though single readings can be large; an effect the other way counts as inactive or inconclusive.

SMILES	uPA surface inh	TCR activator	Sfp inh	ClpP mod
O=C(CSc1nc2cc(S(=O)(=O)N3CCOCC3)ccc2o1)NC1CCCc2ccccc21 (configuration not stated)	.	.	10µM	.
COc1ccc(NN=Nc2nc3c([nH]2)c(=O)n(C)c(=O)n3C)cc1	.	.	15.8µM	/
Cc1cc2nc(-c3cccc(NC(=O)c4cccc5ccccc45)c3)oc2cc1C	/	/	/	.
COc1ccccc1/C=C1\SC(=S)N(C(C(=O)O)c2ccccc2)C1=O (configuration not stated)	.	.	56µM	.
CCCCC(=O)Nc1nnc(S(=O)(=O)N(C)Cc2ccccc2)s1	/	/	/	.
CC(SC1=NS(=O)(=O)c2ccccc21)C(=O)O (configuration not stated)	/	/	/	.
COc1ccc(CCNc2nc(-c3ccc(NC(C)=O)cc3)cs2)cc1OC	.	.	.	.
Cc1cc(C)c(C)c(S(=O)(=O)N2CCC(C(=O)NNC(=O)c3ccccc3O)CC2)c1C	.	.	/	28µM
Oc1ccc(-c2cn3c(n2)SCC3)cc1	.	.	.	.
COC(=O)Cn1c(=NC(=O)c2sc3ccccc3c2Cl)sc2cc(S(N)(=O)=O)ccc21	.	.	.	14µM
CCC(C)c1ccccc1O (configuration not stated)	.	.	/	.
O=C1/C(=C\c2cccnc2)SC(=S)N1C1CCS(=O)(=O)C1 (configuration not stated)	/	.	79µM	.
CO[C@H]1C[C@@H]2CC[C@@H](C)[C@@](O)(O2)C(=O)C(=O)N2CCCC[C@H]2C(=O)O[C@H]([C@H](C)C[C@@H]2CC[C@@H](O)[C@H](OC)C2)CC(=O)[C@H](C)C=C(C)[C@@H](O)[C@@H](OC)C(=O)[C@H](C)C[C@H](C)C=CC=CC=C1C	/	/	79µM	/
COc1cccc(C2CC(c3cccs3)=NN2C(=O)CSc2nc3ccccc3s2)c1OC (configuration not stated)	.	.	.	28.2µM
O=C(CNC(=O)C1(c2ccccc2)CC1)Nc1ccc(F)c(F)c1	.	.	/	.
O=[N+]([O-])/C=C\c1ccc(N2CCOCC2)cc1	8.9µM	.	/	.
Cc1cc(Br)ccc1NC(=O)c1cc2c(s1)-c1ccccc1SC2	/	/	/	14µM
Cc1cccc(Nc2nnc(-n3nc(C)cc3C)c3ccccc23)c1	/	/	/	.
CN1CCN(S(=O)(=O)c2cccc(C(=O)Nc3sc4c(c3C(N)=O)CCCC4)c2)CC1	.	.	56µM	.
O=c1c(O)c(-c2cc(O)c(O)c(O)c2)oc2cc(O)cc(O)c12	.	.	2.82µM	.
c1ccc(Oc2nc3ccccc3n3cccc23)cc1	.	.	.	28µM
O=C1CCCC(=O)C1CS(=O)(=O)c1ccccc1	.	.	20µM	/
CCOC(=O)NN1C(=O)c2ccccc2NC1C (configuration not stated)	.	.	.	.
CC(=O)c1ccc(-n2c(CCC(=O)O)ccc2-c2ccccc2)cc1	.	.	.	.
Cc1cccc(/C=C/c2cccs2)n1	/	/	/	.
SMILES	uPA surface inh	TCR activator	Sfp inh	ClpP mod
Nc1nc(-c2ccco2)nn1S(=O)(=O)c1ccccc1	.	.	.	/
Cc1ccc(O)c(C=Nc2cc(C)ccc2O)c1	.	.	.	.
COc1ccc(-c2nc(CC(=O)O)cs2)cc1	.	.	.	22µM
Cc1ccccc1N=Cc1cccc(O)c1O	.	.	?	.
O=C(CSc1ncccc1-c1nc2ccccc2[nH]1)NCc1ccco1	/	/	40µM	14µM
COc1cccc(NC(=O)CCNS(=O)(=O)c2cccc3nonc23)c1	.	.	.	/
OCC1O[C@H](OC2C(CO)O[C@@](O)(CO)C2O)C(O)C(O)C1O (some centres not stated)	/	/	.	/
CCC(C)(C)n1nnnc1C(c1cc2cc(OC)ccc2[nH]c1=O)N1CCc2ccccc21 (configuration not stated)	.	.	.	.
CSC1=C(C#N)C(c2ccc(C(C)C)cc2)CC(=O)N1 (configuration not stated)	.	.	.	.
O=C(O)CC(C(=O)O)N1C(=O)/C(=C/C=C/c2ccco2)SC1=S (configuration not stated)	.	.	22µM	.
CCOc1ccc2[nH]c(=O)c(CN(CCN3CCCC3)C(=S)Nc3ccccc3OCC)cc2c1	.	.	.	.
CC(/C=N/NC(=O)c1cc(-c2ccncc2)nc2ccccc12)=C\c1ccco1	?	/	22µM	.
CC(C)(C)NC(=O)c1oc2ccccc2c1NC(=O)c1ccc(F)cc1	/	/	/	.
COCCCNC(=O)C[C@@H]1C[C@@]2(C(=O)OC)CCCCC=C2N(Cc2ccco2)C1=O	/	/	/	.
COC(=O)N1CCC2(CC1)CN(c1ccc(-c3ccccc3)cc1)C2	/	/	.	/
Cc1ccc(CNC(=O)COc2ccc(C)nc2[N+](=O)[O-])cc1	.	.	.	.
COC(=O)c1sccc1-c1ccc(C(=O)Nc2ccccc2)o1	.	.	.	.
CCOC(=O)C(=CNc1ccc(N2CCCCC2)c(S(=O)(=O)Nc2ccccc2OC)c1)C(=O)OCC	.	.	/	17.8µM
Cc1cccc(C(=O)NCC(=O)N2CCN(S(=O)(=O)c3cc(C)ccc3C)CC2)c1	.	.	/	.
Cc1c(C(=O)NCc2ccccc2Cl)sc2nc3n(c(=O)c12)CCCC3	/	/	/	.
Cc1ccc(NC(=S)Nc2cccc3cnccc23)cc1	.	.	45µM	.
CCN(CC)c1cc2c(cc1F)c(=O)c(S(=O)(=O)c1ccccc1)cn2Cc1ccccc1	/	/	/	22.4µM
CCOC(=O)c1cccc(NC(=O)c2cc3c(=O)n(Cc4ccccc4)ccc3nc2C)c1	/	/	/	.
Clc1ccc(OCc2nn3c(C4CCCCC4)nnc3s2)cc1	.	.	20µM	.
CCOc1cc2c(C#N)c(N3CCOCC3)nc(N)c2c(N)n1	.	.	.	31.6µM
SMILES	uPA surface inh	TCR activator	Sfp inh	ClpP mod
OCCOCCN1CCN(C2=Nc3ccccc3Sc3ccccc32)CC1	.	.	50µM!	.
O=C(Nc1ccccc1N1CCCCC1)c1ncoc1-c1ccc(F)cc1	.	.	.	28.2µM
Cc1nc(-c2ccccc2O)n(S(=O)(=O)N(C)C)n1	.	.	.	.
Cc1ccc(N=C2NC(=O)/C(=C/c3cccnc3)S2)c(C)c1	.	.	.	.
CC(C)c1ccc(/C=N/NC(=O)c2ccccc2Cl)cc1	3.2µM	.	.	.
C=CC1C(N2CCOCC2)C(C)(C)S1(=O)=O (configuration not stated)	.	.	.	.
O=C(OCc1cc(=O)n2nc(-c3cccs3)sc2n1)c1ccc(F)cc1	/	/	/	.
O=C(Cn1nc(-c2ccccc2)c2c(c1=O)CCCC2)Nc1ccc(F)c(Cl)c1	/	/	/	.
O=[N+]([O-])c1ccc(/C=N/NC(=S)Nc2ccc(Cl)cc2Cl)s1	?	.	56µM	.
Cc1cccc(-c2n[nH]c(=S)n2/N=C/C=C/c2ccco2)c1	.	.	?	.
Cc1ccc(S(=O)(=O)Nc2cc(C(C(=O)OC(C)C)C(=O)C(F)(F)F)c(O)c3ccccc23)c(C)c1 (configuration not stated)	.	.	56µM	.
Cc1ccc2nc(NC(=O)COC(=O)c3ccc(Br)o3)sc2c1	.	.	25.1µM	.
